Results published in PubChem BioAssay AID1479148 (National Center for Advancing Translational Sciences (NCATS), 2020).
Records with an inconclusive call do not appear. The source made the active and inactive calls. Calls come from the whole dose curve.

Test: Confirmatory qHTS for inhibitors of SARS-S pseudo-typed particle cell entry

Row | SMILES | Potency
1 | O=C1c2c(O)ccc(O)c2C(=O)c2c(NCCNCCO)ccc(NCCNCCO)c21 | 0.121 µM (active)
2 | CN1CCCCC1CCN1c2ccccc2Sc2ccc(S(C)=O)cc21 (centres undefined) | 27.1 µM (active)
3 | Oc1c(Cl)cc(Cl)c(Cl)c1Cc1c(O)c(Cl)cc(Cl)c1Cl | 1.21 µM (active)
4 | CN1CCC(=C2c3ccccc3C=Cc3ccccc32)CC1 | 27.1 µM (active)
